# Source: PubChem BioAssay (Tox21)
# “And” between values parts separate entries of the source, which are not always exact repeats. Equal entries are not always repeated. Results filed as inconclusive are left out. Entries that show only a call come without a potency. More than one record can exist for a structure, and the calls need not agree. The source made the active and inactive calls. Calls come from the whole dose curve; as a rule, active = well fitted curve in the direction sought with a large enough effect in the repeat runs; inconclusive = weak or mixed curves; inactive = no such curve, though single readings can be large; an effect the other way counts as inactive or inconclusive.
# Experiments:
# [1] = target: Cytochrome P450 2C9 (Homo sapiens) (UniProt P11712); assay: Cytochrome P450 Family 2 Subfamily C Member 9 (CYP2C9) small molecule antagonists: luciferase reporter qHTS assay (AID 1671198)
# Cytochrome P450 2C9 (Homo sapiens), sequence (P11712 whole entry, looked up): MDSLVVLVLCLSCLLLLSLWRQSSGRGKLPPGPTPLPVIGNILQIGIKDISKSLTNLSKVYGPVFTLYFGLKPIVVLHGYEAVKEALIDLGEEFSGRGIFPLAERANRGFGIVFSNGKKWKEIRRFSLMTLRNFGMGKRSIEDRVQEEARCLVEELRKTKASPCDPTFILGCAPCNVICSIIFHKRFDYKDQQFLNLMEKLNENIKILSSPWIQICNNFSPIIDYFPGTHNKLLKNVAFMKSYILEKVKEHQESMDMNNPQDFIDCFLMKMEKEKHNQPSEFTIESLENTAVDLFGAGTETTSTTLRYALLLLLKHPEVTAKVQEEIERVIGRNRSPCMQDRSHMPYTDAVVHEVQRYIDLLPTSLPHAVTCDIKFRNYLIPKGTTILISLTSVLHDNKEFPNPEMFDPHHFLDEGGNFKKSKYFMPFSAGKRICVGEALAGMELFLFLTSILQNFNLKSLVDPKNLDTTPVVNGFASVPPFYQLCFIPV
# Summary of the method: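 Enzyme-substrate mix preincubated with compound 10 min at room temperature; reaction started with NADPH regeneration solution, 1 h 37C. Luminescent luciferin product read after 20 min detection reagent.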
# [2] = target: Cytochrome P450 3A4 (Homo sapiens) (UniProt P08684); assay: Cytochrome P450 Family 3 Subfamily A Member 4 (CYP3A4) small molecule antagonists: luciferase reporter qHTS assay (AID 1671201)
# Cytochrome P450 3A4 (Homo sapiens), sequence (P08684 whole entry, looked up): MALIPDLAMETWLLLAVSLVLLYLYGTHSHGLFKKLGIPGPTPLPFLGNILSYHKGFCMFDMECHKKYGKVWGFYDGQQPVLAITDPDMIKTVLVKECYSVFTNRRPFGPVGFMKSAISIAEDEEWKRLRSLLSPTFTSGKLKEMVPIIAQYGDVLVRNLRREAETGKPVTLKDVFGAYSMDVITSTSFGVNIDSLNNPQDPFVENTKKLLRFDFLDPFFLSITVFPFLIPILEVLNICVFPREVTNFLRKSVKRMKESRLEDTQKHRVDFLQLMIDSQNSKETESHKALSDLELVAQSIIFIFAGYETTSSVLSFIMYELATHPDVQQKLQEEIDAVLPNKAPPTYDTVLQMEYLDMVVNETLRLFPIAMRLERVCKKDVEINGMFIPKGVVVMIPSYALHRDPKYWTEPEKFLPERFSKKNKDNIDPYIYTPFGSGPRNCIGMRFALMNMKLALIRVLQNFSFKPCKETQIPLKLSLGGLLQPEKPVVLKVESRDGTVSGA
# Summary of the method: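 CYP3A4 activity was followed with a P450-Glo proluciferin substrate. Test compounds in DMSO were preincubated 10 min; NADPH regeneration then ran 1 h, and light output was read 20 min after detection reagent.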
# [3] = target: Cytochrome P450 1A2 (Homo sapiens) (UniProt P05177); assay: Cytochrome P450 Family 1 Subfamily A Member 2 (CYP1A2) small molecule antagonists: luciferase reporter qHTS assay (AID 1671199)
# Cytochrome P450 1A2 (Homo sapiens), sequence (P05177 whole entry, looked up): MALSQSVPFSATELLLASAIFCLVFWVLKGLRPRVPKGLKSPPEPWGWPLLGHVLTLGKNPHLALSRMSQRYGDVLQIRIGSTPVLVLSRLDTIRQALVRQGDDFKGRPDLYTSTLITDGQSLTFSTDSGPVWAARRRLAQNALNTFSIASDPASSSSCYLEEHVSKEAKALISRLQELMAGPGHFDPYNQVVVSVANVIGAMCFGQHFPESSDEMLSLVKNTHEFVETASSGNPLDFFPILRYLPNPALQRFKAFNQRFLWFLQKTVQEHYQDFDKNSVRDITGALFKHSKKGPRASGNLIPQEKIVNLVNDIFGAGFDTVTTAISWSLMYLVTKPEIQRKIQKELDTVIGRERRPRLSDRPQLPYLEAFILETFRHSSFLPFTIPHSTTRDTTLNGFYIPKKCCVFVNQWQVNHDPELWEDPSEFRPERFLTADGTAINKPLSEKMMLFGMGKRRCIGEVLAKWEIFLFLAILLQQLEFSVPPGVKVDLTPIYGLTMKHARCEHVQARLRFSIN
# Summary of the method: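 Room-temperature CYP1A2 reaction with proluciferin substrate: compounds added from DMSO, 10 min preincubation, NADPH regeneration for 1 h. Luciferin detection reagent then added; luminescence recorded as RLU.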
# [4] = target: Voltage-gated inwardly rectifying potassium channel KCNH2 (Homo sapiens) (UniProt Q12809); assay: Human Ether-a-go-go-Related Gene (hERG) channel small molecule antagonists: fluorescence cell-based qHTS assay (AID 1671200)
# Voltage-gated inwardly rectifying potassium channel KCNH2 (Homo sapiens), sequence (Q12809 whole entry, looked up): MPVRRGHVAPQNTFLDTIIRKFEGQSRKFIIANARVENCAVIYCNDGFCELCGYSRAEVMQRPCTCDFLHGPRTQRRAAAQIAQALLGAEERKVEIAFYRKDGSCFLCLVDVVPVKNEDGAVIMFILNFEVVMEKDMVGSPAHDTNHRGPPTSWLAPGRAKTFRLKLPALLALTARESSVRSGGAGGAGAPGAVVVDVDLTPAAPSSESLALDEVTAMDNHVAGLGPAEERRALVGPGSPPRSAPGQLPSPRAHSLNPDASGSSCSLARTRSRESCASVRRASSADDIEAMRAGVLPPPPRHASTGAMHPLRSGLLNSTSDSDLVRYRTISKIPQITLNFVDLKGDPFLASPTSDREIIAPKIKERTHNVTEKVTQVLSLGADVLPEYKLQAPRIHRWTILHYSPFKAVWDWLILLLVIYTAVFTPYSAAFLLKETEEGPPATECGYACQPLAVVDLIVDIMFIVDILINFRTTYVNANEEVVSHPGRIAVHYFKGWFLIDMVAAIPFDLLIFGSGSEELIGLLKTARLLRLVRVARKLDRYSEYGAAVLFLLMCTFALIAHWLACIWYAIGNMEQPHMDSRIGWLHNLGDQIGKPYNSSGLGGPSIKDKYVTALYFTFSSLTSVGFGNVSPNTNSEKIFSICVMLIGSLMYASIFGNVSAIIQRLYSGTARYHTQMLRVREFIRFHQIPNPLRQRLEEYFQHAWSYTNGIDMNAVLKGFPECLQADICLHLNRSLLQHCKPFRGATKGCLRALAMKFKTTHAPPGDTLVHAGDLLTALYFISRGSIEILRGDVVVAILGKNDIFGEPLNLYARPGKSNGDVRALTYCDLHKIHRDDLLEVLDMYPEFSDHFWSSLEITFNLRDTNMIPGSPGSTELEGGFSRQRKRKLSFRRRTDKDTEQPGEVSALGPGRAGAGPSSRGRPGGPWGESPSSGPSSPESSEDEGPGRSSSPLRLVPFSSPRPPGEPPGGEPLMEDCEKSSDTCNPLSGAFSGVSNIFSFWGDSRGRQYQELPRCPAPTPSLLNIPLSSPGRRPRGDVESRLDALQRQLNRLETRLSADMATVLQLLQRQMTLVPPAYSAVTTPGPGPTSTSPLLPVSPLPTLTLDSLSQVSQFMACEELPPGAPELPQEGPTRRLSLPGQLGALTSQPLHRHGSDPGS
# Summary of the method: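 In this thallium-flux screen, overnight-cultured U2OS cells bearing the channel are dye-loaded in darkness for an hour, rested 10 min at room temperature, and then monitored kinetically at 480/540 nm for two minutes post-stimulus.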
# Note: nearly all actives have a fitted effect of over 50% in size.
# Potency is the fitted concentration of half-maximal effect.
SMILES,Potency [1],Potency [2],Potency [3],Potency [4]
CC1OC(C)OC(C)O1 (stereo not given),inactive,inactive,,
NCCc1ccc(O)cc1,,,39.6 µM (active) and inactive,inactive
Cn1cc(-c2ccccc2)c(=O)c(-c2cccc(C(F)(F)F)c2)c1,34.7 µM (active) and 31.7 µM (active),12.3 µM (active) and 12.6 µM (active),19.5 µM (active) and 17.8 µM (active),
CCNc1nc(NC(C)(C)C)nc(SC)n1,inactive,inactive,7.01 µM (active) and 7.96 µM (active),
COC(=O)c1ccccc1C(=O)OC,inactive,inactive,31.9 µM (active) and 25.2 µM (active),
CC1C=[C-]C=C1.[C-]#[O+].[C-]#[O+].[C-]#[O+].[Mn],inactive,inactive,,inactive
Clc1cccc(Cl)c1Cl,inactive,inactive,inactive,
O=[N+]([O-])c1ccc(Oc2ccc(Cl)cc2Cl)cc1,,inactive,31.9 µM (active) and 22.4 µM (active),19.5 µM (active)
Nc1ccc(Oc2ccc(N)cc2)cc1,14.4 µM (active) and 8.94 µM (active),18.1 µM (active) and inactive,inactive,
OCCN(CCO)CCO,inactive,inactive,,inactive
CCCCCCCCCl,,inactive,inactive,inactive
CC(Oc1ccc(Cl)cc1Cl)C(=O)O (stereo not given),35.7 µM (active) and 71 µM (active),inactive,inactive,
CC(C)C#N,inactive,inactive,inactive,inactive
OC(O)C(Cl)(Cl)Cl,,inactive,inactive,inactive
CC(C)=C[C@@H]1[C@@H](C(=O)OCc2coc(Cc3ccccc3)c2)C1(C)C,,inactive,27.5 µM (active),inactive
C[C@]12CC[C@H]3[C@@H](CC[C@@]45O[C@@H]4C(O)=C(C#N)C[C@]35C)[C@@H]1CC[C@@H]2O,,inactive,inactive,inactive
Oc1ccccc1Cl,inactive,inactive,,
COC(=O)NC(=S)Nc1ccccc1NC(=S)NC(=O)OC,,,31.7 µM (active),inactive
CCOP(=S)(OCC)Oc1cnc2ccccc2n1,inactive and 1.12 µM (active),inactive and 6.33 µM (active),inactive and 2.24 µM (active),
CC(C)(C)C(O)(CCc1ccc(Cl)cc1)Cn1cncn1 (stereo not given),3.21 µM (active) and 3.56 µM (active),114 nM (active) and 200 nM (active),32.1 µM (active) and 28.3 µM (active),
CCC(C)(CC)c1cc(NC(=O)c2c(OC)cccc2OC)on1,35.7 µM (active) and 34.2 µM (active),799 nM (active) and 1.93 µM (active),,
CNC(=O)Oc1ccccc1OC(C)C,,inactive,35.6 µM (active),inactive
O=[N+]([O-])c1ccc([As](=O)(O)O)cc1,inactive,inactive,inactive,
CCCCOC(=O)c1ccccc1C(=O)OCCCC,,inactive,5.03 µM (active) and 8.94 µM (active),inactive
Nc1c(Cl)c(Cl)nc(C(=O)O)c1Cl,inactive and 65.3 µM (active),inactive,39.5 µM (active) and inactive,

SMILES,Potency [1],Potency [2],Potency [3],Potency [4]
CCC[N+](=O)[O-],inactive,inactive,inactive,
CCCN(CCC)N=O,inactive,inactive,inactive,
CC(NC(C)(C)C)C(=O)c1cccc(Cl)c1 (stereo not given),inactive,inactive,inactive,
O=C(O)c1ccccn1,,inactive,inactive,inactive
Nc1ccc(Br)cc1,,,44.8 µM (active),
O=c1[nH]c(=O)[nH]c(=O)[nH]1,inactive,inactive,inactive,
BrCCBr,,inactive,30.9 µM (active) and inactive,inactive
Clc1ccc(Cl)cc1,inactive,inactive,inactive,
c1ccc(-c2ccccc2)cc1,inactive,inactive,inactive,
CCNc1nc(NC(C)C)nc(SC)n1,inactive,inactive,8.02 µM (active) and 11.2 µM (active),inactive
CCCCCCCCCCCC#N,inactive,inactive,inactive,
CCC12COCN1COC2,,40 µM (active) and inactive,inactive,inactive
CC(C)(Cl)Cl,,inactive,inactive and 44.8 µM (active),
COC(=O)c1ccccc1N,,inactive,34.4 µM (active) and 39.9 µM (active),
O=S(=O)(c1ccc(Cl)cc1)c1cc(Cl)c(Cl)cc1Cl,,inactive,,inactive
Clc1ccccc1Cl,,inactive,inactive,inactive
CCCC1COC(Cn2cncn2)(c2ccc(Cl)cc2Cl)O1 (stereo not given),,51.2 nM (active) and 56.4 nM (active),20.4 µM (active) and 31.7 µM (active),
O=Cc1cccc(Oc2ccccc2)c1,,inactive,35.9 µM (active) and inactive,inactive
Cc1[nH]c(=O)n(C(C)(C)C)c(=O)c1Cl,,inactive,,inactive
COC(=O)NS(=O)(=O)c1ccc(N)cc1,,inactive,inactive,
Cc1cccc([N+](=O)[O-])c1,,inactive,inactive,inactive
CCN(CC)CCO,,inactive,inactive and 31.7 µM (active),
CN=C=S,,inactive,40.3 µM (active),
c1ccc2c(c1)oc1ccccc12,,inactive,inactive and 10 µM (active),
Nc1ccccc1C(=O)O,,inactive,40.1 µM (active) and inactive,inactive

SMILES,Potency [1],Potency [2],Potency [3],Potency [4]
CC(C)C1(C)N=C(c2nc3ccccc3cc2C(=O)O)NC1=O (stereo not given),,inactive,inactive,
CON(C)C(=O)Nc1ccc(Cl)c(Cl)c1,,inactive,1.42 µM (active) and 3.17 µM (active),
NCC(O)c1ccc(O)cc1 (stereo not given),,inactive,inactive,inactive
CCOP(OCC)OCC,,inactive,inactive,
c1ccc2c(c1)Oc1ccccc1O2,,inactive,,inactive
Cc1cc(Cl)ccc1O,,inactive,30.8 µM (active) and 31.7 µM (active),inactive
O=C(NC(=O)c1c(F)cccc1F)Nc1cc(Cl)c(OC(F)(F)C(F)C(F)(F)F)cc1Cl (stereo not given),,inactive,inactive,inactive
O=[N+]([O-])c1ccccc1,,inactive,inactive,inactive
CCOP(=S)(OCC)SCCSCC,,4.12 µM (active) and 3.8 µM (active),26 µM (active) and 7.57 µM (active),inactive
Cc1ccc(N)cc1N,,30.9 µM (active),30.9 µM (active) and 35.6 µM (active),
C#CC(C)(C)NC(=O)c1cc(Cl)cc(Cl)c1,,20.2 µM (active) and 35.6 µM (active),5.07 µM (active) and 15.9 µM (active),inactive
Nc1ccc(Cc2ccc(N)cc2)cc1,,6.99 µM (active) and 3.99 µM (active),39.3 µM (active) and 35.6 µM (active),inactive
COP(N)(=O)SC (stereo not given),,inactive,inactive,
CN(N=O)c1ccccc1,,inactive,inactive,inactive
CN(C)N=O,,inactive,inactive,inactive
CN(C)[C@@H]1C(=O)C(C(N)=O)=C(O)[C@@]2(O)C(=O)C3=C(O)c4c(O)cccc4[C@@](C)(O)[C@H]3C[C@@H]12,,inactive,,
CC(C)OC(=O)Nc1ccccc1,,inactive,28.3 µM (active) and 39.9 µM (active),
CC(C)OC(=O)Nc1cccc(Cl)c1,,inactive,9.89 µM (active) and 8.94 µM (active),
CCC[CH2][Sn]([Cl])([Cl])[Cl],,inactive,inactive,
CC(C)(C)OOC(C)(C)C,,inactive,inactive,
CCOC(=O)c1ccccc1C(=O)OCC,,inactive,3.22 µM (active) and 3.17 µM (active),
CC(Br)C(=O)O (stereo not given),,inactive,inactive,inactive
c1cc2c3c(cccc3c1)CC2,,inactive,,
